# ChEMBL document CHEMBL3988442, “University of Dundee, Small-Polar-MMV Screening Library” (2021)
# The campaign covered roughly 53,000 compounds. About 900 (1.7%) showed an effect of 50% or more. This is one part of a sample in which strong results are shown more often than they occur.
# Test system: Mycobacterium tuberculosis
# Assay: Cornell - Phenotypic assay to identify agents that inhibit growth of Mycobacterium tuberculosis
# Type: functional
# Design: scale not given: direction of the effect not stated beside the values
# Details: 10 mM as filed; unlikely as a test dose
row,SMILES,Percent Effect
1,Cc1n[nH]c(C2CN(CC(=O)NCCC3=CCCCC3)CCO2)n1 (stereo not drawn),-4.775%
2,NCCc1nc(N(Cc2nccs2)C2CC2)c2ccccc2n1,-24.34%
3,Nc1cc(N2CCOCC(Cc3ccc4[nH]ccc4c3)C2)ncn1 (stereo not drawn),103.2%
4,NC(=O)C(NC(=O)c1ccc(NC2CC2)nc1)c1ccccc1 (stereo not drawn),-20.48%
5,O=C(N1CCOCC1)n1cnc2ccccc21,14.08%
6,COc1c(CNCc2nnc3n2CCCCC3)c(C)nn1C.Cl,31.65%
7,OCc1ccc(Cl)c(NCc2cccnc2)c1,-14.09%
8,CC(=O)Nc1ccc(Oc2ccc3c(c2)OCO3)nc1,12.25%
9,O=C1C(n2nnc(-c3cccs3)n2)CCN1CC(F)(F)F (stereo not drawn),21.02%
10,CCC(=O)c1ccccc1NN1c2ccccc2C(=O)C1(C)OC (stereo not drawn),13.72%
11,CCC(NC(=O)c1nn(C)cc1C(=O)O)c1ccc(C)cc1 (stereo not drawn),2.527%
12,COCCNC(=O)[C@H]1C[C@@H]2CCN(c3ccncn3)C[C@H]2O1.O=C(O)C(F)(F)F,26.18%
13,CC(c1nnc(-c2ccccc2)o1)N1CCc2cncnc2C1 (stereo not drawn),-7.255%
14,COc1ccc(NC(=O)N2CCC(c3noc(C)n3)CC2)cc1C,55.08%
15,COC(=O)[C@@H](NC(=O)c1coc(COc2cccc(F)c2)n1)C(C)C,30.38%
16,Cc1ccc(NC(=O)CNc2ccccc2C(N)=O)c(C)c1,-11.67%
17,Cc1cc(N2CCC(CC(N)=O)CC2)nc(-c2ccncc2)n1,23.93%
18,CC(C)C1SCC(=O)Nc2c1c(O)nn2C1CCCCC1 (stereo not drawn),13.37%
19,CN(CCNC(=O)c1cnc(-c2ccccc2)nc1)S(C)(=O)=O,-18.18%
20,O=C1C(Sc2nnnn2C2CC2)CCN1c1ccccc1F (stereo not drawn),-21.88%
21,COCc1nc2cc(NCc3ccc(CO)o3)ccc2o1,97.16%

row,SMILES,Percent Effect
1,CC(Nc1ncnc2c1CCNC2)c1ccc(C(C)(C)C)cc1 (stereo not drawn),24.62%
2,Cl.O=C(c1ccnc(C2CCNCC2)c1)N1CCCC1,-26.15%
3,C1CC(CN2C[C@H]3CC[C@@H]2CN(Cc2nnc(C4CC4)o2)C3)C1,14.78%
4,CCN1CCCN(S(=O)(=O)c2cnc3onc(C)c3c2)CC1,44.95%
5,COc1ccc(CN2CCC3(CCCN(C)C3=O)C2)c(OC)c1C (stereo not drawn),52.12%
6,Cn1cccc1CN(C(=O)Cc1cccs1)C1CC1,91.3%
7,CC(C)(C)n1ncc2c(=O)[nH]c(N3CC(O)C3)nc21,-9.536%
8,COC(=O)C1CCN(C(=O)c2nnc3ccc(C)cc3n2)CC1,-19.31%
9,CNC(=O)C1CCCN1C(=O)NCCCc1cccc(F)c1 (stereo not drawn),3.774%
10,CC(=O)N1CCCC1c1ccnc(Nc2cncnc2)n1 (stereo not drawn),-12.16%
11,CCn1cc2c(n1)C(COC)CN(Cc1ccccn1)C2 (stereo not drawn),96.31%
12,CCOc1ccc(C(F)(F)F)cc1NC(=O)N1CCNC(=O)C1,13.57%
13,COc1ccc(CNCCn2c(C)nc3ccccc32)cc1O,-17.9%
14,Cn1nc(CN2CCCCC(N)C2)c2c(Cl)cccc21 (stereo not drawn),-4.365%
15,COc1cc(C(=O)Nc2c(C)noc2C)ccc1C,19.94%
16,COc1cc(NCc2ccncc2)c(-c2nn[nH]n2)cc1OC,96.19%
17,CCc1nn(-c2cc(Oc3cccc(C)c3)nc(C)n2)c(N)c1C#N,11.01%
18,FC(F)(F)c1cc(-c2cccs2)nc(N2CCN3CCCC3C2)n1 (stereo not drawn),24.42%
19,Cc1nc[nH]c1CN1CCN(C(=O)C2(C)CC2)[C@H]2CS(=O)(=O)C[C@H]21,10.63%
20,CS(=O)(=O)CCn1ccc(NC(=O)Cc2c[nH]c3ccccc23)n1,31.98%
21,Cn1nnc(NCc2ccc(-c3ccc(Cl)cc3)o2)n1,60.16%

row,SMILES,Percent Effect
1,NC(=O)CCSc1n[nH]c(-c2ccc3c(c2)CCC3)n1,8.887%
2,Cc1cc(C(=O)Nc2n[nH]c(C3CC3)n2)c2c(C)nn(C)c2n1,11.85%
3,Cc1ccsc1CN(c1nc(CCN)nc2ccccc12)C1CC1,64.64%
4,CNC(=O)c1cc(NC(=O)Nc2cnn(CC(C)C)c2)ccc1F,69.74%
5,CCCNC(=O)NC(=O)CNC(C)(C)c1ccc2c(c1)OCO2,0.4574%
6,Cc1nc2sccn2c1CN(CCCN(C)C)Cc1ccccn1.O=C(O)CC(O)(CC(=O)O)C(=O)O,51.28%
7,CCn1nccc1CN(C)C(=O)Cn1nc(C)c(C)c1C,1.975%
8,Cc1ccc(-c2nnc(C(C)NCCn3cc(C)cn3)o2)cc1 (stereo not drawn),-4.1%
9,Cc1cc(C(=O)N2CCN(c3ncc4c(n3)CCOC4)CC2)sc1C,45.6%
10,COc1cccc([C@@H]2CCN(Cc3cn(C)c4ccccc34)C[C@H]2O)c1,-6.919%
11,Cc1cc(-c2cnc(NC3CCCC3)nc2-c2ccco2)on1,78.21%
12,CCC(C)NC(=O)Cn1ccc2sc(C)cc2c1=O (stereo not drawn),17.39%
13,COCc1nn(Cc2ccc(Cl)s2)c(=O)o1,-31.25%
14,O=C1CN([C@@H]2CC[C@@H](NS(=O)(=O)c3ccccc3F)[C@H]2O)CCN1,-3.18%
15,COc1cc(C2(C(=O)N3CCCC(n4cncn4)C3)CC2)ccc1C (stereo not drawn),9.425%
16,O=C(O)c1ccc(S(=O)(=O)Nc2c(F)cccc2-n2cccn2)cc1,7.087%
17,O=C(N1CCCO1)[C@@]12CCO[C@@H]1CCN(Cc1ccccn1)C2.O=C(O)C(F)(F)F.O=C(O)C(F)(F)F,16.34%
18,CN(C)[C@@H]1CCN(C(=O)c2cccn2C)[C@H]1Cc1cnn(C)c1.O=C(O)C(F)(F)F,-22.73%
19,Clc1cccc(-c2cccc(N3CCC(NC4CCOCC4)CC3)c2)c1,72.63%
20,O=C(O)C1CN(c2cccc(F)c2)CCO1 (stereo not drawn),-11.48%
21,O=C(O)C(F)(F)F.O=C(c1ccccc1F)N1CCC2(CC1)CC(Oc1ccccn1)CO2 (stereo not drawn),20.39%
